This note sets out measurements from ChEMBL document CHEMBL3433997, “St. Jude Leishmania screening dataset” (2016).

The target of this experiment is Glucose transporter (Leishmania mexicana) (UniProt O61059). Description: ST_JUDE_LEISH: Cytotoxicity at 2uM final concentration against transgenic Leishmania Mexicana promastigotes LmGT2 that are glucose transport deficient and complemented with the L. Mexicana glucose transporter 2. Activity is measured by DNA content using SYBR green in vitro. The class given is functional.
With `CC(C)C[C@H]1c2[nH]c3ccc(Cl)cc3c2CCN1C(=O)CCc1ccccc1`, the inhibition was -0.65%.
With `Cc1ccccc1C1CCN(C2CCC(NC(=O)c3cc4cc(C(C)C)ccc4[nH]3)CC2)CC1` (centres undefined), the inhibition stood at 1.43%.
For `NCC(=O)Nc1cccc(Nc2nccc(-c3c(-c4cccc(NC(=O)c5ccccc5)c4)nn4ccccc34)n2)c1` the value was 1.14%; for `CC(C)(C)OC(=O)N1CCN(c2ccccc2NC(=O)c2cccc(C(F)(F)F)c2Oc2ccc(F)cc2)CC1`, 0.52%.
Regarding `CC1CN(Cc2ccc(-c3ccc(-c4nc5cc(F)ccc5[nH]4)s3)cc2)CC(C)O1` (centres undefined), the inhibition was 3.99%.
As for `CN1CCCN(Cc2ccc(-c3ccc(NC(=O)c4cccc(C#N)c4)cc3)cc2)CC1`, the inhibition amounted to 0.78%.
As to `COc1ccc(NC(=O)[C@H](CC(C)C)Nc2cc(C)nc(NCCc3ccccc3)n2)cc1`, the inhibition is 1.94%.
For the compound `O=C(Nc1cccc(-c2ccc(-c3nc4cc(C(F)(F)F)ccc4[nH]3)cc2)c1)c1ccncc1`, the inhibition came out at 5.09%.
For the compound `CS(=O)(=O)c1ccc(CNCc2cccc(-c3ccc(-c4nc5cc(C(F)(F)F)ccc5[nH]4)cc3)c2)cc1`, the inhibition turned out to be 3.3%.
Take `C=C(C)COc1ccc(-c2n[nH]c(C(F)(F)F)c2-c2ccccc2OC)c(O)c1`: the inhibition was 6.48%.
Regarding `CN(C)CCN(Cc1ccc(-c2ccc(CNCCc3ccccc3)cc2)nc1)C(=O)CCC1CCCC1`, the inhibition amounted to 6.39%.
Regarding `COc1cc2nc(N(C)C)nc(Nc3ccc(OCc4ccccc4)cc3)c2cc1OC`, the inhibition was -0.07%.
`COc1cc(Cc2cnc(N)nc2N)cc(OCCCCC#N)c1OC`: the inhibition is 5.77%.
For the compound `Fc1ccc2[nH]c(-c3ccc(-c4ccc(CNCCc5ccncc5)cc4)cc3)nc2c1`, the inhibition turned out to be 2.26%.
